# High-throughput results: PubChem, National Center for Advancing Translational Sciences (NCATS)
# ERG Ets-DNA blk: ERG Ets/DNA interaction inhibition. P11308. fluorescence polarization, His-ERG Ets domain / labelled DNA. Potency, µM (series often up to 76.9 µM), for the others: at the top dose FP activity, negative = inhibition, usual class: inhibitors. hit rate 0.028% among 370,000; active means well fitted inhibition curve with a large enough effect in the polarisation, with a control signal flat; inconclusive means small, poorly fitted or top-dose-only effect, or effect the other way, or a change in a side signal; inactive means no such curve, though single readings can be large or run the other way; the % refers to the polarisation;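 further: polarization taken with two DNA probes labelled with fluorescein and Texas red; potency means the concentration at half of the fitted maximal effect; % of control where 0% means no effect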
#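 His-tagged ERG Ets domain (1 uM in the protein solution; 300mM KCl, 50mM Tris-HCl, 1mM EDTA, 1mM DTT, pH 7.5) received compound, then a probe mix of 5 nM fluorescein-DNA and 100nM Texas-615-DNA. Fluorescence polarization was read for both dyes.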
# LDHA block: LDHA (human) enzyme inhibition. P00338. purified LDHA, NADH/diaphorase-resazurin fluorescence; hits give low values. activity change, % (values are at about 110 or 230 µM). hit rate 0.15% among 480,000. AID 1347041; in the data active means activity change below about -30%; inconclusive means mostly about -25% to -30%;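 further: plate controls were DMSO wells for no effect and wells without enzyme for full effect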
#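 Remaining NADH was detected by diaphorase (0.133 mg/mL) converting 37 µM resazurin to fluorescent resorufin, read at 0 and 20 minutes. The preceding 5-minute room-temperature reaction used 2 nM LDHA, 0.2 mM sodium pyruvate and 0.06 mM NADH at pH 7.4.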
# Nrf2 ARE act: Nrf2 pathway activation. AREc32 ARE-luciferase reporter (MCF7-derived line), luminescence, 24 h. Potency, µM (highest dose often 46.1 µM), without a hit: top-dose activation, usual class: activators. hit rate 0.31% among 410,000. AID 624171; further: potency means the concentration at half of the fitted maximal effect; % of control where 0% means no effect; nearly all actives have a fitted effect of over 65% in size
#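 For detection, Steady-Glo was added and plates sat 30 min at RT; before that, AREc32_Fluc cells grown overnight in OPTI-MEM/5% FBS had been treated with 23 nL compound for 24 hr at 37 deg C.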
# 12-LOX inh: ALOX12 (human) lipoxygenase inhibition. P18054. purified 12hLO, xylenol orange hydroperoxide absorbance. Potency, µM (doses to about 108 µM), inactives show top-dose activity change, negative = inhibition, actives largely listed as inhibitors. hit rate 1.1% among 580,000; further: potency means the concentration at half of the fitted maximal effect; on the % scale 0 is the no-effect control and ±100 the full control effect
# Target sequence (P18054 whole entry, looked up): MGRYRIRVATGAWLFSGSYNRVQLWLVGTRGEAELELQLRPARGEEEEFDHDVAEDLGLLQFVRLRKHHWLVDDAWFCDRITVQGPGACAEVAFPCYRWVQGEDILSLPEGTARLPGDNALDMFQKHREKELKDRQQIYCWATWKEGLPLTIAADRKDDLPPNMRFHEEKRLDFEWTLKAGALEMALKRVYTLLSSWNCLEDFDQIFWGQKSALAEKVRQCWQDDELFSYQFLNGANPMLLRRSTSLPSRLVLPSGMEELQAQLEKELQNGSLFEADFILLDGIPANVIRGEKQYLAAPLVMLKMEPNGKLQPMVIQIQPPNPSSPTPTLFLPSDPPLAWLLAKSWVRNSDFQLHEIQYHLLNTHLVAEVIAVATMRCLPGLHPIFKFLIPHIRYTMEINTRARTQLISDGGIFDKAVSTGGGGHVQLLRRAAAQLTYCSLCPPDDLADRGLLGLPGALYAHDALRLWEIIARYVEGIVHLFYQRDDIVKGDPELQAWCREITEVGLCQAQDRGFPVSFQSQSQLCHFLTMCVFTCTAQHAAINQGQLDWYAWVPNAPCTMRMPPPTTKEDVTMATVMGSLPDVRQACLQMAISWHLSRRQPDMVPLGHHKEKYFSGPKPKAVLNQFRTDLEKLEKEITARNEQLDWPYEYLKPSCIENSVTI
#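 Purified human 12hLO (150 nM final) in 25 mM Hepes, 0.01% Triton X-100, pH 7.0 was preincubated 15 min at room temperature with compound. Then 40 uM arachidonic acid was added, 30 min. Hydroperoxide was read by Fe-XO absorbance ratio 573/405 nm.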
# Nrf2 block: Nrf2 pathway inhibition | AID 504444 | A549 ARE-Fluc reporter, luciferase luminescence, 18-24 h | Potency, µM (top dose mostly 46 µM), without a hit: top-dose activity change, negative = inhibition, hits mostly inhibitors | hit rate 2.1% among 360,000; further: potency means the concentration at half of the fitted maximal effect; on the % scale 0 is the no-effect control and ±100 the full control effect; nearly all actives have a fitted effect of over 60% in size
#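 Nrf2 activity is the BugLite luminescence, read 15 min after reagent at room temperature, following CellTiter-Fluor cytotoxicity readout (30 min, 37C). Compound titrations were applied for 18-24 h to 5000 A549 ARE_Fluc cells/well in 5% FBS OPTI-MEM.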
# A549 tox-1: counter-screen for Nrf2 inhibitors: cytotoxicity in A549 cells | A549 ARE-Fluc cells, CellTiter-Fluor viability, 18-24 h | Potency, µM (top dose mostly 46 µM), without a hit: at the highest dose activity change, negative = cytotoxicity, usual class: inhibitors | hit rate 0.16% among 390,000; further: potency means the concentration at half of the fitted maximal effect; on the % scale 0 is the no-effect control and ±100 the full control effect
#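 A549 ARE-Fluc cells in 5% FBS OPTI-MEM, 5000 cells/well, rested 2 h then exposed to compounds in concentration-response for 18-24 h at 37 °C. Viability by CellTiter-Fluor fluorescence (Ex 405/Em 525) after 30 min; luciferase luminescence (BugLite, 15 min, RT) read afterwards.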
# FLuc counter 3: counter-screen for Nrf2 inhibitors: firefly luciferase enzyme inhibition. shares compounds with Nrf2 block. purified firefly luciferase, luminescence inhibition. Potency, µM (doses to about 57.5 µM), without a hit: at the highest dose activity change, negative = inhibition, hits mostly inhibitors. hit rate 4% among 1,400; further: potency means the concentration at half of the fitted maximal effect; on the % scale 0 is the no-effect control and ±100 the full control effect; nearly all actives have a fitted effect of over 65% in size
# A549 tox-2: counter-screen for Nrf2 inhibitors: cytotoxicity in A549 ARE cells. shares compounds with Nrf2 block. A549 ARE-Fluc cells, cytotoxicity counterscreen. Potency, µM (doses to about 46.1 µM), for inactives: at the top dose activity change, negative = cytotoxicity, hits mostly inhibitors. hit rate 2% among 1,400;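 further: potency means the concentration at half of the fitted maximal effect; cells exposed to compounds for 18 to 24 hours; on the % scale 0 is the no-effect control and ±100 the full control effect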
# Nrf2 ARE inh: Nrf2 inhibition confirmed, A549 ARE-luciferase | shares compounds with Nrf2 block | A549 ARE-firefly luciferase reporter, luminescence | Potency, µM (top dose mostly 46.1 µM), for the others: at the highest dose activity change, negative = inhibition, usual class: inhibitors | hit rate 74% among 1,400; further: potency means the concentration at half of the fitted maximal effect; on the % scale 0 is the no-effect control and ±100 the full control effect; nearly all actives have a fitted effect of over 65% in size
# * marks the source's active call; other numbers are inactive results; ? = inconclusive; nt = no result given; [ ] = dose if it differs, or a comment. The list is not random: actives were taken first. Their share in the collection is about 2.7%. Unless noted, the call rests on the fitted dose curve; in most records, active means well fitted curve in the direction sought with a large enough effect; inconclusive means small, poorly fitted or top-dose-only effect, or another doubt; inactive means no such curve, though single readings can be large; an effect the other way counts as inactive or inconclusive.
SMILES,ERG Ets-DNA blk,LDHA block,Nrf2 ARE act,12-LOX inh,Nrf2 block,A549 tox-1,FLuc counter 3,A549 tox-2,Nrf2 ARE inh
S=C(NCCc1ccccc1)Nc1ccc(Cl)cc1,1%,-2,0%[9.22 µM],?,9%,12%,nt,nt,nt
Cc1cc(C)cc(NC(=O)c2ccc([N+](=O)[O-])o2)c1,-3%,7,?,?,?,-10%,nt,nt,nt
Cc1cccc(C)c1NC(=O)CN(C)C(=O)c1cccc(S(=O)(=O)N2CCN(c3ccc(F)cc3)CC2)c1,5%,-1,0%,11%,5.2µM*,?,5%,-17%,9.2µM*
CCOC(=O)c1sc(NC(=O)c2cc(-c3ccccc3C)nc3ccccc23)c(C#N)c1C,6%,-5,5%,?,4.1µM*,?,12µM*,?,4.1µM*
COc1ccccc1/C=C/C(=O)N1CCc2cc(OC)c(OC)cc2C1C (configuration not stated),-14%,0,0%[9.22 µM],12%,?,-11%,2%,-6%,7.3µM*
CC1(C)Cc2c(sc3c2c2nc(Cc4ccccc4)nn2c(=O)n3CC(=O)c2ccccc2)CO1,nt,-17,nt,-6%,nt,nt,nt,nt,nt
CCOc1ccc(NC(=O)COc2ccc(-c3nnc4n3CCCC4)cc2)cc1,nt,nt,nt,-1%,nt,nt,nt,nt,nt
O=C(c1cccc(S(=O)(=O)N2CCN(c3ccc(F)cc3)CC2)c1)N1CCCC(C(F)(F)F)C1 (configuration not stated),1%,-6,3%,-15%,4.6µM*,-19%,1%,-8%,5.2µM*
C=CCn1c(NCCc2ccccc2)nc2c1c(=O)n(C)c(=O)n2C,2%,-2,0%,489%,9.2µM*,-9%,2%,4%,nt
CC(CCc1ccccc1)NC(=O)CSc1nc2cc(S(=O)(=O)N3CCOCC3)ccc2o1 (configuration not stated),nt,-10,nt,?,nt,nt,nt,nt,nt
O=C(c1cc(COc2ccc3ncccc3c2)on1)N1CCCC1,10%,0,6%,18%,4.1µM*,3%,?,-3%,?
Nc1nc(Cl)cc(N2CCC(c3cc(-c4ccc(Cl)cc4)n[nH]3)CC2)n1,-1%,8,6%,7%,8.2µM*,?,-19%,-21%,18µM*
COc1ccc(OCC(O)Cn2c(NCCO)nc3c2c(=O)n(C)c(=O)n3C)cc1 (configuration not stated),3%,0,0%,?,7.3µM*,-6%,1%,-3%,12µM*
CC(=O)OCC(=O)[C@@]1(O)CC[C@H]2[C@@H]3CCC4=CC(=O)C=C[C@]4(C)[C@@]3(Cl)[C@@H](Cl)C[C@@]21C,15%,-7,-1%,12%,8.2µM*,?,2%,-6%,1.3µM*
COc1cccc(C(=O)Nc2c(C(=O)NC(C)(C)C)oc3ccccc23)c1,11%,6,0%,-25%,?,6%,1%,-14%,-16%
CCN(CC)S(=O)(=O)NCc1ccnc(Oc2ccc(OC)cc2)c1,nt,-9,nt,3%,nt,nt,nt,nt,nt
CCc1ccc(C(=O)c2ccccc2C(=O)O)cc1,nt,-10,nt,-25%,nt,nt,nt,nt,nt
CCCn1c(NC(=O)c2cccc(S(=O)(=O)N3CCCC3)c2)nc2ccccc21,5%,2,-2%,10%,7.3µM*,?,-13%,?,7.3µM*
COc1ccc(-c2cnc(C)o2)cc1S(=O)(=O)Nc1cccc(C(F)(F)F)c1,6%,-1,5%,?,nt,-6%,nt,nt,nt
CCc1ccc(C(=O)Nc2ccc(C(N)=O)cc2)cc1S(=O)(=O)N1CCOCC1,nt,7,nt,-2%,nt,nt,nt,nt,nt
COc1ccc(OC)c(/C=C/c2cc3ccccc3c[n+]2C)c1,nt,-11,nt,nt,nt,nt,-27%,-18%,nt
Oc1ccc(/C=N/Nc2ccc3ccccc3c2)c(O)c1,-24%,10,14%,-24%,1%,-1%,nt,nt,nt
O=c1[nH]nc(-c2ccco2)c2c1Nc1nnnn1C2c1ccc(F)cc1 (configuration not stated),nt,9,nt,-16%,nt,nt,nt,nt,nt
COc1ccc2c(C)c(CC(=O)NCc3ccccc3)c(=O)oc2c1OC,nt,9,nt,12%,nt,nt,nt,nt,nt
CCC1c2ccsc2CCN1C(=O)/C=C/c1ccccc1C (configuration not stated),nt,2,nt,?,nt,nt,nt,nt,nt
SMILES,ERG Ets-DNA blk,LDHA block,Nrf2 ARE act,12-LOX inh,Nrf2 block,A549 tox-1,FLuc counter 3,A549 tox-2,Nrf2 ARE inh
CCOc1ccc(OCCSc2nc3ccccc3n2CC(O)CO)cc1 (configuration not stated),nt,1,nt,-30%,nt,nt,nt,nt,nt
CN(CCOc1ccc(Cl)cc1)C(=O)c1cccc(S(=O)(=O)N2CCN(c3ccc(F)cc3)CC2)c1,14%,-4,2%,nt,4.1µM*,-19%,-1%,-15%,4.1µM*
COc1ccc2c(c1)N(C)/C(=C/c1cccc[n+]1C)S2,-6%,-5,3%,?,3.3µM*,16µM*,-1%,?,4.1µM*
c1ccc(CC2CCN(c3ncnc4sccc34)CC2)cc1,3%,-1,0%,4%,5.2µM*,-5%,-29%,-3%,3.7µM*
COc1ccc(NS(=O)(=O)c2ccc(OC)c(N(C)S(=O)(=O)c3ccc(Cl)cc3)c2)cc1,nt,4,6%,-3%,7.3µM*,?,-10%,?,8.2µM*
CCOc1ccc(-n2c(-c3ccc(OC)cc3)c[n+]3c2CCCCC3)cc1,1%,-1,4%,-8%,2.6µM*,?,2%,-19%,3.7µM*
Cc1nc2cc(NC(C)C(=O)Nc3ccc(C#N)cc3)ccc2o1 (configuration not stated),nt,62,nt,-14%,nt,nt,nt,nt,nt
CCCn1c(C)cc(C(=O)CC#N)c1C,nt,0,nt,-42%,nt,nt,nt,nt,nt
CC(Nc1ncnc2sccc12)c1ccccc1 (configuration not stated),4%,0,0%,-2%,1.6µM*,-7%,0%,0%,1.5µM*
